In PubChem BioAssay one finds growth inhibition, inhibition and outcome data, which are given here for 20 compounds.

The structures appear in SMILES notation. A number with no mark means an inactive call. For some of these results: Results with a measured potency or affinity are listed apart. Active and inactive are the calls of the source. Unless noted, the rule behind the calls is not given here.

Assay [1] is described as follows: antimalarial activity against Dd2 strain (AID 2302;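 active = growth inhibition above 50% at the single 2 µM test dose, taken to imply half-maximal potency below 2 µM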;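 note: 0% = DMSO untreated growth and 100% = chloroquine plus artemisinin killed control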). The settings on record: P. falciparum Dd2 in RBCs, LDH growth readout, 72 h; at 2 µM; active compounds read high.
Assay [2] can be described thus: HepG2 cytotoxicity, primary screen, cytotoxicity control for P. falciparum antimalarial project, cell-based, ATP luminescence (AID 2303;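 active = inhibition above 50%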;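 note: 0% = DMSO wells and 100% = digitonin-killed cells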). The settings on record: HepG2 viability, 24-48 h, at 10 µM, active compounds read high.
Assay [3] has as its target L-lactate dehydrogenase (Plasmodium falciparum (isolate CDC / Honduras)) (UniProt Q27743). The experiment in a line: PfLDH activity inhibition – cell lysate, 3D7 strain, counter-screen for P. falciparum growth inhibition project (AID 2304).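 Note: 0% = vehicle and 100% = reference inhibitor.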 The conditions noted are these: P. falciparum 3D7 crude extract, LDH APAD/NBT absorbance; at 2 µM; active compounds read high. Background: A counterscreen serves to expose hits that act by an unwanted route or on another target.

Assay [4] is described as follows: inhibition of 3D7 malaria parasite growth – strain 3D7 (AID 2306).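 Note: 0% = DMSO wells and 100% = chloroquine plus artemisinin control wells.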 The conditions noted are these: P. falciparum 3D7 erythrocytic growth, LDH absorbance, 72 h; at 2 µM; active compounds read high.
Assay [5] deals with Calcium-dependent protein kinase 1 (Plasmodium falciparum (isolate 3D7)) (UniProt P62344). In words: PfCDPK1 kinase inhibitors, biochemical, TCAMS library (AID 1159585; cut-off not given, nearly all actives have IC50 up to about 0.98 µM;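 note: inhibitors leave more ATP so luminescence rises with inhibition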). The conditions noted are these: recombinant PfCDPK1, Kinase-Glo ATP depletion luminescence. In general terms: Kinase-Glo reads ATP consumption through a luciferase reaction.
For assay [6], the target named is Plasmodium falciparum protein kinase 6 (PK6, PF3D7_1337100) (UniProt Q8IDW1). In words: PfPK6 kinase inhibitors, biochemical, TCAMS library (AID 1159586). The settings on record: recombinant PfPK6, Kinase-Glo ATP depletion luminescence.
Assay [7] deals with Protein kinase 7 (PK7), Plasmodium falciparum 3D7 (PF3D7_0213400) (UniProt Q7YTF7). The experiment in a line: inhibition of Plasmodium PK7 catalytic activity – biochemical, TCAMS antimalarial set, Kinase-Glo luminescence (AID 1159587). The conditions noted are these: recombinant PfPK7, Kinase-Glo ATP depletion luminescence.
Assay [8] addresses Calcium-dependent protein kinase 4 (Plasmodium falciparum (isolate 3D7)) (UniProt Q8IBS5). The experiment in a line: PfCDPK4 kinase inhibitors, biochemical, TCAMS library (AID 1159588; cut-off not given, nearly all actives have IC50 up to about 0.91 µM). The settings on record: recombinant PfCDPK4, Kinase-Glo ATP depletion luminescence.

What is called inhibition is the change of the read-out against control, counted positive when it falls.

Chain of Plasmodium falciparum protein kinase 6 (PK6, PF3D7_1337100) (Q8IDW1 1-305): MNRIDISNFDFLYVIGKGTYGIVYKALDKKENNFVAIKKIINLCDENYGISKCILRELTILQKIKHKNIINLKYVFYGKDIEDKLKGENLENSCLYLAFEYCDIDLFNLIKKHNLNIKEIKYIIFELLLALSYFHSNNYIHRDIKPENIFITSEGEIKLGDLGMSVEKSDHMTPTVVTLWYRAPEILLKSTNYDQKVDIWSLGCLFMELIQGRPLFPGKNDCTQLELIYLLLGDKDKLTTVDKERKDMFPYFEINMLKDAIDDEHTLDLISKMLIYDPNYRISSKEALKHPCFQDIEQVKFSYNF
Chain of Calcium-dependent protein kinase 4 (Plasmodium falciparum (isolate 3D7)) (Q8IBS5 whole entry, looked up): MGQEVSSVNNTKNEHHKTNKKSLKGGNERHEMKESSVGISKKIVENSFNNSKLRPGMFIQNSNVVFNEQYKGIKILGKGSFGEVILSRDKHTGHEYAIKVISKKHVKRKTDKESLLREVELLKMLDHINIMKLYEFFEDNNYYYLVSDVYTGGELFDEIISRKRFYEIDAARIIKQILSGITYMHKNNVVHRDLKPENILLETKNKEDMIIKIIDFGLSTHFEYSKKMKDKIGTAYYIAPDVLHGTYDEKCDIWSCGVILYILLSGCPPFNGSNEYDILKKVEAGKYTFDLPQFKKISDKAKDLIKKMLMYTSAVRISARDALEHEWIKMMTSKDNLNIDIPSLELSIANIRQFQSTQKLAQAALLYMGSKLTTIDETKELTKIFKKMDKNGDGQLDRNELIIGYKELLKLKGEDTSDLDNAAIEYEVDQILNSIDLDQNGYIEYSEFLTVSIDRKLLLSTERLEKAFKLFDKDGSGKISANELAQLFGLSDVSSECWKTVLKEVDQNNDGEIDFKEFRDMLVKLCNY
Chain of L-lactate dehydrogenase (Plasmodium falciparum (isolate CDC / Honduras)) (Q27743 whole entry, looked up): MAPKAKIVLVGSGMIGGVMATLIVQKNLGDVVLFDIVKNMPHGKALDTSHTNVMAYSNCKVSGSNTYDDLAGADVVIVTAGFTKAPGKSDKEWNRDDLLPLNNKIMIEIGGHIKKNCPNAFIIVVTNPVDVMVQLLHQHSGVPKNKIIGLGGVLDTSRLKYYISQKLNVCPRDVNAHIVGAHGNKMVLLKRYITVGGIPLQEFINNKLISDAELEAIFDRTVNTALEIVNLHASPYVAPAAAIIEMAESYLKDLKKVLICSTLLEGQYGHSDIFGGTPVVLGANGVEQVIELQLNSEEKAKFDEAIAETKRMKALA
Chain of Protein kinase 7 (PK7), Plasmodium falciparum 3D7 (PF3D7_0213400) (Q7YTF7 1-343): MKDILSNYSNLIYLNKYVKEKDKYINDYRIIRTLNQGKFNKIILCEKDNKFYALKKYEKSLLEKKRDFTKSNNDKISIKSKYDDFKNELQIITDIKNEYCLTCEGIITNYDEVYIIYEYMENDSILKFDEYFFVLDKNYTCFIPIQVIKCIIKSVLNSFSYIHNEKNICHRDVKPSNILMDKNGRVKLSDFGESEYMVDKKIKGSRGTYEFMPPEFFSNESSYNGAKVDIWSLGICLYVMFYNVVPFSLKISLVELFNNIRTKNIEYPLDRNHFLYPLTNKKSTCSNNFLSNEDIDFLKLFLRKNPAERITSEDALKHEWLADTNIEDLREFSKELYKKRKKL
Chain of Calcium-dependent protein kinase 1 (Plasmodium falciparum (isolate 3D7)) (P62344 whole entry, looked up): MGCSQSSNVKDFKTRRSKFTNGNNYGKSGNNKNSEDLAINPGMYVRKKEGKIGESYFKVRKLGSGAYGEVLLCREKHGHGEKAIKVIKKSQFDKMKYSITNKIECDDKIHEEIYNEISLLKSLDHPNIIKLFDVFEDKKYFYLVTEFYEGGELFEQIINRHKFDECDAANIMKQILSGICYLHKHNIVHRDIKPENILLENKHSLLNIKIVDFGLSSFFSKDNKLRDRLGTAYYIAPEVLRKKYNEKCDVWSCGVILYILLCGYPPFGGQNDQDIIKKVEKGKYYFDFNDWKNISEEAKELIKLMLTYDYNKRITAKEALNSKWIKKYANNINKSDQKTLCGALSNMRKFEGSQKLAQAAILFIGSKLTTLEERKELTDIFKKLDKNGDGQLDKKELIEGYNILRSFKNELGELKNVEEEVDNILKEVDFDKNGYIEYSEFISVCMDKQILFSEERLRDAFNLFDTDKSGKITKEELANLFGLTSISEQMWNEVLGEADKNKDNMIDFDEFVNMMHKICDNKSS

Consider `CCOC(=O)CCCOc1c(OC)cc(Cc2cnc(N)nc2N)cc1OC`, for which the growth inhibition is 7% in assay [1] and 96% (active) in assay [4]. The values for the inhibition in assay [2] and in assay [3] were 10% and 8%, respectively. The result in assay [5], in assay [6], in assay [7] and in assay [8] was inactive.
Take `CC(Cc1ccc(NC(=O)c2ccc(CNCCc3ccccc3)cc2)cc1)NCCc1cccc(Cl)c1` (stereo not given): the growth inhibition was 99% (active) in assay [1] and 100% (active) in assay [4]. Further, the inhibition in assay [2] is 100% (active); in assay [3], 0%. Also, the result in assay [5], in assay [6], in assay [7] and in assay [8] was inactive.
Take `CC(C)(C)c1ccc(CN2CCC(CNC(=O)c3cc(-c4ccccc4)nc4ccccc34)CC2)cc1`: the growth inhibition in assay [1] was 36%; in assay [4], 89% (active). For the same compound, the results for the inhibition in assay [2] and in assay [3] were 33% and -1%, respectively. Also, the result in assay [5], in assay [6], in assay [7] and in assay [8] was inactive.
`CN1CCC(c2ccc(NC(=O)c3ccc(-c4cccc(C(F)(F)F)c4)o3)cc2)CC1`: the growth inhibition in assay [1] was 23%; in assay [4] it was 86% (active). The results for the inhibition in assay [2] and in assay [3] were 23% and -3%, respectively. Moreover, the result in assay [5], in assay [6], in assay [7] and in assay [8] was inactive.
Consider `CCN1CCN(Cc2ccc3nc(-c4cc(C)n(Cc5cc(Cl)ccc5OCc5ccccc5)n4)[nH]c3c2)CC1`, for which the growth inhibition in assay [1] is 97% (active); in assay [4] it was 102% (active). Besides, the inhibition in assay [2] was 11%; in assay [3], 2%. Moreover, the outcome in assay [5], in assay [6], in assay [7] and in assay [8] was inactive.
Take `O=C(CSc1nccn1C1CCCC1)Nc1cc(C(F)(F)F)ccc1Cl`: the growth inhibition in assay [1] was 94% (active); in assay [4], 96% (active). The inhibition is -4% in assay [2] and -2% in assay [3]. Also, the result in assay [5], in assay [6], in assay [7] and in assay [8] was inactive.
Turning to `Cc1nnsc1C(=O)Nc1cccc(-c2ccc(-c3nc4ccccc4[nH]3)cc2)c1`, the results for the growth inhibition in assay [1] and in assay [4] were 58% (active) and 100% (active), respectively. For the same compound, the inhibition was 48% in assay [2] and 0% in assay [3]. Moreover, the result in assay [5], in assay [6], in assay [7] and in assay [8] was inactive.
As for `COc1cc(OC)nc(-c2cccc(NC(=O)c3ccc4c(=O)n(CCN5CCCCC5)cnc4c3)c2)n1`, the figures for the growth inhibition in assay [1] and in assay [4] were 86% (active) and 100% (active), respectively. Also, the inhibition is 11% in assay [2] and -1% in assay [3]. In addition, the result in assay [5], in assay [6], in assay [7] and in assay [8] was inactive.
Turning to `CN(C)CCCNCc1cn(S(=O)(=O)c2ccccc2Cl)c2ccccc12`, the growth inhibition is 71% (active) in assay [1] and 92% (active) in assay [4]. Moreover, the results for the inhibition in assay [2] and in assay [3] were 20% and -6%, respectively. The result in assay [5], in assay [6], in assay [7] and in assay [8] was inactive.
Take `NC(N)=Nc1cccc(NC(=O)Nc2cccc(N=C(N)N)c2)c1`: the growth inhibition in assay [1] was 71% (active); in assay [4], 87% (active). In addition, the inhibition was -7% in assay [2] and 7% in assay [3]. Moreover, the result in assay [5], in assay [6], in assay [7] and in assay [8] was inactive.
`Cc1ccccc1C(O)CNc1ccnc(Nc2cccc(C#N)c2)n1` (stereo not given): the growth inhibition in assay [1] is 12%; in assay [4], 94% (active). Besides, the inhibition in assay [2] is 22%; in assay [3] it was 0%. Moreover, the result in assay [5], in assay [6], in assay [7] and in assay [8] was inactive.
With `CCCCNC(=O)[C@@H]1CCCN1C(=O)c1ccc(O)c(-c2ccc(Cl)c(Cl)c2)c1`, the growth inhibition in assay [1] was 92% (active); in assay [4], 98% (active). For the same compound, the inhibition in assay [2] and in assay [3] was -1% throughout. Besides, the outcome in assay [5], in assay [6], in assay [7] and in assay [8] was inactive.
In the case of `CCCCCCN(CCCCCC)CC(O)c1c(OC)ccc2ccccc12` (stereo not given), the growth inhibition is 100% (active) in assay [1] and 101% (active) in assay [4]. Also, the inhibition was 18% in assay [2] and -1% in assay [3]. Besides, the result in assay [5], in assay [6], in assay [7] and in assay [8] was inactive.
As to `CN(c1ncc(-c2cccc(CNCc3ccccc3O)c2)cn1)C1CCCCC1`, the growth inhibition in assay [1] was 71% (active); in assay [4] it was 95% (active). Moreover, the inhibition in assay [2] is 12%; in assay [3], 3%. In addition, the result in assay [5], in assay [6], in assay [7] and in assay [8] was inactive.
Take `COc1cc(Nc2ccnc3cc(-c4ccncc4)ccc23)cc(OC)c1OC`: the values for the growth inhibition in assay [1] and in assay [4] were 39% and 89% (active), respectively. Further, the inhibition in assay [2] is 9%; in assay [3], 0%. The result in assay [5], in assay [6], in assay [7] and in assay [8] was inactive.
With `Cc1cccc2[nH]c(-c3cccc(-c4cccc(NC(=O)c5cncn5C)c4)c3)nc12`, the growth inhibition in assay [1] is 91% (active); in assay [4], 103% (active). In addition, the inhibition in assay [2] is -1%; in assay [3], 0%. Further, the outcome in assay [5], in assay [6], in assay [7] and in assay [8] was inactive.
In the case of `CCCCN(CCCC)C(=N)c1cccc2c1CCCC2`, the values for the growth inhibition in assay [1] and in assay [4] were 9% and 95% (active), respectively. Also, the inhibition in assay [2] was 11%; in assay [3], -2%. In addition, the outcome in assay [5], in assay [6], in assay [7] and in assay [8] was inactive.
Consider `Cc1ccc(C(=O)Cn2nc(-c3ccc(C)c(S(=O)(=O)N4CCCCC4)c3)ccc2=O)cc1`, for which the growth inhibition in assay [1] was 76% (active); in assay [4], 99% (active). Further, the figures for the inhibition in assay [2] and in assay [3] were 6% and -5%, respectively. The outcome in assay [5], in assay [6], in assay [7] and in assay [8] was inactive.
With `CNC(=O)c1cnc(Nc2ccc(OCC(O)CN(C)C)cc2)nc1Nc1cccc(OC(C)C)c1` (stereo not given), the growth inhibition is 100% (active) in assay [1] and 103% (active) in assay [4]. The inhibition is 21% in assay [2] and 1% in assay [3]. The outcome in assay [5], in assay [6], in assay [7] and in assay [8] was inactive.
For the compound `Fc1ccc(Nc2ccnc3cc(-c4cccc(CN5CCCCC5)c4)ccc23)c(Cl)c1`, the growth inhibition in assay [1] was 58% (active); in assay [4], 91% (active). Moreover, the inhibition in assay [2] is 3%; in assay [3], -1%. The result in assay [5], in assay [6], in assay [7] and in assay [8] was inactive.
